Hit rate of the full screen: of about 360,000 compounds, about 1,300 (0.36%) were called active. The sample holds actives, similar compounds and a random draw of the others, so the mix is not that of the screen. Rule as the data show it: active = inhibition above about 35% (passing the limit was not always enough); inactive = the rest.
molecular target: Polyadenylate-binding protein 1 (Homo sapiens) (UniProt P11940); experiment: inhibitors of PABP1 MLLE–PAM2 peptide binding, primary screen, biochemical, fluorescence polarization, FITC-PAM2, GST-MLLE (AID 588489); conditions: at 20 µM, hits give high values;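 also: plate controls were DMSO wells with GST-MLLE for no effect and wells lacking GST-MLLE protein for full effect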
Sequence (P11940 whole entry, looked up): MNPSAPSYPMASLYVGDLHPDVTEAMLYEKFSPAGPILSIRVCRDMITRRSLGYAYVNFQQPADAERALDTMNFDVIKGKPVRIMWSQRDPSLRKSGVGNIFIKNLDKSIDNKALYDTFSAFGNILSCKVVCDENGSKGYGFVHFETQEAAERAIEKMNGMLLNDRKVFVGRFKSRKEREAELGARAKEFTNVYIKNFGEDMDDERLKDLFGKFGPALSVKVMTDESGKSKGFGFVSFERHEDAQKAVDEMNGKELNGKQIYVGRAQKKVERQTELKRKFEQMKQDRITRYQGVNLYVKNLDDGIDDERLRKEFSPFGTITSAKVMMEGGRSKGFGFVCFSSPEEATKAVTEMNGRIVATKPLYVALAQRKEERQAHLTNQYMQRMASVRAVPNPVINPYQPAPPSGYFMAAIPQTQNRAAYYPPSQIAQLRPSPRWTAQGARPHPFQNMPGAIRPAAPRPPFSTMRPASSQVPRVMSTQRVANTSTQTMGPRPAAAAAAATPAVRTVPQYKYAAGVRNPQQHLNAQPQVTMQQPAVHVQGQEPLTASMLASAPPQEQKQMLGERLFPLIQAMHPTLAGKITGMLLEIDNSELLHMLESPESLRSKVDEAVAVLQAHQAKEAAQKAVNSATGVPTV

inhibition, inactive:
CCCCNC(=O)C1(c2ccc(OC)cc2)CCOCC1 -4.07%
CC1CN(C(=O)c2ccc3c(c2)OCO3)OC(c2ccccc2)O1 (stereo not given) 0.75%
CSCCC(NC(=O)C1CCC(C)CC1)C(=O)NCc1ccco1 (stereo not given) -8.36%
COc1ccc(OC)c(C2N(c3ccccn3)C(=O)C3CCCN32)c1 (stereo not given) -4.22%
Cc1cccc(NC(=O)COC(=O)CCc2ccccc2)c1C -0.48%
Cc1cccc(NC(=O)CSc2nc3c(c(=O)[nH]2)CCCC3)c1C -11.1%
O=C(CCC(=O)OCc1cccc(C(=O)Oc2ccccc2)c1)Nc1cccc2ccccc12 9.55%
COc1ccccc1CNC(=O)CCCn1c(=O)c2ccccc2n(CC(=O)NC2CCCC2)c1=O 12%
COc1ccc(-c2nc(CS(=O)CC(=O)NCc3ccccc3)c(C)o2)cc1OC (stereo not given) 19.8%
CNc1nccc(-c2ccc(Cl)cc2)c1C#N 11.5%
Cc1cccc(N(C(=O)Cc2cccs2)C(C(=O)NC2CCCC2)c2ccsc2)c1 (stereo not given) -14.8%
COc1ccc(-c2nc(CS(=O)CC(=O)NCc3cccnc3)c(C)o2)cc1OC (stereo not given) 23.2%
Fc1ccccc1CNC(=S)Nc1ccc(Cl)cc1 -18.2%
CCC(=O)N1CCC(C)(C(=O)Nc2cc(OC)c(OC)c(OC)c2)C1 (stereo not given) 4.71%
CC1=NOC(=O)/C1=C\c1ccccc1 25.2%
Cc1ccccc1NC(=O)CCOc1ccccc1 4.98%
Cc1c(C)c(C)c(S(=O)(=O)NCCc2ccccn2)c(C)c1C -6.36%
CCOC(=O)C(C)n1cnc2c(nnn2-c2cccc(OC)c2)c1=O (stereo not given) 1.6%
C=CCNC(=S)NNC(=O)c1ccc(Br)o1 -45.2%
COC(=O)c1c(C)oc2ccc(N(C(=O)Oc3ccccc3)S(=O)(=O)c3ccccc3)cc12 9.28%
CC(C)N(Cc1nnc(-c2ccccc2Br)o1)C(=O)c1cc(Cl)nc2ccccc12 -1.33%
O=C(c1ccc(N2CCOCC2)c([N+](=O)[O-])c1)N1CCN(S(=O)(=O)c2cccs2)CC1 -8.8%
Cc1ccc(S(=O)(=O)NNC(=O)Nc2cccc3ccccc23)cc1 3.51%
CC(=O)c1cnc(SCCN2C(=O)c3ccccc3C2=O)nc1C 4.46%
O=C1c2cccc(OCC(=O)N3N=C(c4cccs4)CC3c3ccc(F)cc3)c2CCN1Cc1ccccc1 (stereo not given) 0.32%
COC(=O)C1=C(Nc2ccc(C)cc2)C=C(C)C(C(=O)OC)C1c1ccc(F)cc1 (stereo not given) -12%
O=C1CCC(=O)N(c2ccccc2)N1 3.9%
CCCCCC1CCC(c2nnc(SCC(C)=O)o2)CC1 (stereo not given) -9.06%
CC(=O)NC(CC(=O)Nc1cccc(S(=O)(=O)N2CCCC2)c1)c1ccccc1 (stereo not given) -16.4%
COc1ccc(C(=O)C[n+]2ccc(N)c(C)c2C)cc1 -11.1%
O=C(O)c1cscn1 -3.08%
O=C(CSc1ccsc1[N+](=O)[O-])N1CCCCC1 -4.37%
COCCNC(=O)CSc1nc(N)c(NC(=O)c2ccco2)c(=O)[nH]1 -1%
Cc1cc(Cl)ccc1C(=O)C1CCCN(C(=O)CCN2CCCO2)C1 (stereo not given) -4.82%
C#CCOc1ccc(/C=C2/C(=O)ON=C2C)cc1OCC 26.6%
Cc1ccc(C)c(OCCC(=O)Nc2cccc(S(=O)(=O)N3CCCC3)c2)c1 10.9%
Cc1cc(NC(=O)c2cc3ccccc3o2)no1 16%
CC(=O)Nc1cc(-c2ccc(N3CCN(C)CC3)cc2)cn2c(-c3ccc(F)cc3)cnc12 -30.8%
Cc1nn(C)c(Oc2ccc(Cl)cc2)c1C=O -2.27%
COc1ccc(Br)cc1C(=O)Nc1cccc(C)c1C 21.9%
COC(=O)C1=CN(c2ccc(F)c(F)c2)C=C(C(=O)OC)C1c1ccc([N+](=O)[O-])cc1 9.34%
CC(C)CCn1cnc2c1c(=O)n(CC(=O)NC(N)=O)c(=O)n2Cc1ccccc1 -0.54%
COc1ccc(C(=O)N2CCN(c3ccc(C(C)=O)cc3F)CC2)cc1S(=O)(=O)NC1CC1 0.55%
Cc1cc(C)c2c(-n3cccc3)c(C(=O)NNS(=O)(=O)c3ccc(F)cc3)sc2n1 -3.3%
CC(C)(C)[C@H]1C=C(C(=O)NCc2ccccc2)O[C@@H](OCc2ccc(CO)cc2)C1 -0.14%
CC1CCCC(C)N1C(=O)CN1CCN(c2nc(-c3ccc(F)cc3)cs2)CC1 (stereo not given) -7.72%
Cc1cc2nc(C)n(CCCNC(=O)Nc3ccccc3)c2cc1C 4.6%
COc1ccccc1C(=O)NC(=S)Nc1ccccc1N1CCCCC1 14.7%

inhibition, active:
O=C(CSC1=Nc2ccccc2C2=NC(CC(=O)NCc3ccco3)C(=O)N12)NCc1ccco1 (stereo not given) 38.7%
O=C(Cc1ccc(Cl)cc1)NC(=S)Nc1ccccc1O 37.5%
COc1ccc(Nc2ccc([N+](=O)[O-])cn2)cn1 48.7%
Cc1ccc(C(=O)N/N=C\c2cc(Br)c(Br)o2)cn1 69.9%
COc1c(F)c(F)c(-c2csc(N)n2)c(F)c1F 41%
CCOc1ccc(Cn2c(SCCCCC#N)nc3c2c(=O)n(C)c(=O)n3C)cc1OCC 44%
Nc1cccc2c1C(=O)N(Cc1nnc(-c3ccccc3Br)o1)C2=O 41.2%
COC(=O)N/N=C/c1c[n+]([O-])c2ccccc2[n+]1[O-] 41.1%
COc1ccc(Br)cc1C(=O)NC(=S)Nc1cc(-c2nc3ccccc3[nH]2)ccc1C 43.3%
Cc1ccnc(SC2CC(=O)N(c3ccccc3)C2=O)n1 (stereo not given) 38.2%
CC(=O)Nc1cc(-c2ccccc2N(C)C)cn2c(-c3ccc(F)c(Cl)c3)cnc12 48.4%
CCOC(=O)c1sc(=S)n(-c2cccc(OC)c2)c1N 40.5%
